Our source for the AC50 and outcome values is PubChem BioAssay (EPA / NIEHS).

The AC50 is the concentration at which the activity in the assay is half-maximal.

SMILES strings stand for the structures. Records with an inconclusive call do not appear. Active and inactive are the calls of the source. Rule for the calls: active = hit-call score of the fitted dose curve at least 0.9, where 1 is the maximum; inconclusive = response in the unintended direction; inactive = score below 0.9.

zebrafish Estrogen Receptor (ESR1), esr1 (gene 259252), sequence (P57717 whole entry, looked up, the tested form may be a part): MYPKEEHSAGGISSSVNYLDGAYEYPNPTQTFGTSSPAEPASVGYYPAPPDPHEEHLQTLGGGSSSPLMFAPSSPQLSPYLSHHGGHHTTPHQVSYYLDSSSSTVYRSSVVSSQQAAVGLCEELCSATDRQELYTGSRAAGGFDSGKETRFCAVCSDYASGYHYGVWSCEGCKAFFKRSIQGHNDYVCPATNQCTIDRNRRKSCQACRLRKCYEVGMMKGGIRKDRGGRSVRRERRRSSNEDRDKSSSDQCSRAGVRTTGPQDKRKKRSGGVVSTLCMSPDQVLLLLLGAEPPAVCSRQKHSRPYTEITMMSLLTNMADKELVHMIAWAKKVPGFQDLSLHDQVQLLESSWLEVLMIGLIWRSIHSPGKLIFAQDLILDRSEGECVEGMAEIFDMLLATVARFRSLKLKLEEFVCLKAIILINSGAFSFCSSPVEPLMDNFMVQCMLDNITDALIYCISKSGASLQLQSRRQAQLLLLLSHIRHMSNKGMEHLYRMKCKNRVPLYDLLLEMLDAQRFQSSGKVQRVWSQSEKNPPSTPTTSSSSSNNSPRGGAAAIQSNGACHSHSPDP

In the assay the target is zebrafish Estrogen Receptor (ESR1), esr1 (gene 259252) (UniProt P57717). The assay can be described thus: ATG_zfER1_XSP1: Attagene TRANS-FACTORIAL Multi-Species (XSP1) HepG2 Assay for zebrafish Estrogen Receptor (ESR1) (AID 2283772). In outline:
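HepG2 cells transiently transfected with a GAL4-UAS reporter and chimeric zebrafish ER-Gal4, dosed 24 h with 3 nM 6-alpha-fluorotestosterone present. Reporter mRNA measured by RT-PCR and capillary electrophoresis; gain of signal versus DMSO.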
`O=C(c1ccc(O)cc1O)c1ccc(O)cc1O`: the AC50 is 1.38 µM (active).
Consider `CC(C)(c1ccc(O)cc1)c1ccc(O)cc1`, for which the AC50 was 1.26 µM (active).
For the molecule `CC(=O)S[C@@H]1CC2=CC(=O)CC[C@]2(C)[C@H]2CC[C@@]3(C)[C@@H](CC[C@@]34CCC(=O)O4)[C@H]12`, the molecule was classed as inactive.
For the molecule `C#C[C@]1(O)CC[C@H]2[C@@H]3CCC4=CC(=O)CC[C@@H]4[C@H]3CC[C@@]21CC`, the call was inactive.
As to `C=CCOC(Cn1ccnc1)c1ccc(Cl)cc1Cl` (centres undefined), the result was inactive.
Take `CCCCC(CC)CN1C(=O)C2C3C=CC(C3)C2C1=O` (centres undefined): the outcome was inactive.
With `CC1(C)C(C=C(Cl)Cl)C1C(=O)OCc1cccc(Oc2ccccc2)c1` (centres undefined), the result was inactive.
Turning to `Oc1ccc(C(c2ccc(O)cc2)C(Cl)(Cl)Cl)cc1`, the molecule was called inactive.
`CC(C)CCCCCCc1ccc(O)cc1`: the AC50 was 2.68 µM (active).
